We go through 29 compounds from PubChem BioAssay (NCATS).

Results filed as inconclusive are left out. Values without a mark were called inactive. The source made the active and inactive calls. The call rests on the fitted dose curve; in most records, active means well fitted cell-killing curve with a large enough effect; inconclusive means small, poorly fitted or top-dose-only effect, or effect the other way; inactive means no such curve, though single readings can be large or run the other way.
Potency means the concentration at half of the fitted maximal effect.

A short description of this experiment: Viability qHTS for spleen associated tyrosine kinase inhibitor (SYKi) drug resistant MV4-11 cells (AID 1963824). Further: nearly all actives have a fitted effect of over 35% in size. Conditions: SYKi-resistant MV4-11 viability, CellTiter-Glo, 72 h; series mostly up to 45 µM; viability, % of control: at the top concentration. The method, boiled down:
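CellTiter-Glo luminescence, read 10 min after reagent addition, reports viability after a 72 hr compound exposure. Cells are an MV4-11 line made resistant to SYK inhibition, seeded at 500 per well onto compound-containing plates.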
In general terms: qHTS replaces the single test concentration by a dilution series.
Take `COc1ccc(Oc2c(Cl)cnn(C3c4ccccc4-c4ccccc43)c2=O)cc1`: the Potency is 14.6 µM (active). The same measure, in the same setting: the figure for `NC(=O)C1=CC2C3C=CC2C(OC3=O)O1` (centres undefined) is 26.6 µM (active); for `CCCCCCCCCCCCOCCOCCOCCOCCOCCOCCOCCOCCOCCO` it is 5.96 µM (active); for `COc1ccc(C2OCC3C(c4cc(OC)c5c(c4)OCO5)OCC23)cc1OC` (centres undefined) it is 8.93 µM (active). Still for that read-out and setting: the figure for `COc1ccc2cc1Oc1ccc(cc1)CC1c3cc(c(OC)cc3CCN1C)Oc1c(OC)c(OC)c(OC)c3c1C(C2)N(C)CC3` (centres undefined) is 10 µM (active). The same measure, in the same setting: the figure for `C=C1CCC2[C@](C)(CO)CCC[C@@]2(C)[C@@H]1CCC1=CCOC1=O` (some centres undefined) is 7.18 µM (active); for `CCNC(=O)Nc1ccc(Oc2ncnc(N)c2/C=N/OC)cc1Cl` it is 18.6 µM (active). Consider `Cc1cc(C)c(NC(=O)N(Cc2ccc3c(c2)Cc2ccccc2-3)C2CCCCCC2)c(C)c1`, for which the Potency is 16.4 µM (active). On to `CC1OC2OC3C(OCC(O)C3O)OC(=O)C34CCC(C)(C)CC3C3=CCC5C6(C)CC(O)C(OC7OC(CO)C(O)C(O)C7OC7OCC(OC(=O)CC(C)(O)CC(=O)OC1C(OC1OCC(O)C(O)C1O)C2O)C(O)C7O)C(C)(CO)C6CCC5(C)C3(C)CC4O` (centres undefined), for which the Potency was 1.78 µM (active).

Consider `COc1ccc2nc3ccc(OC)cc3c(SCCCN)c2c1`, for which the Potency is 2.31 µM (active). For `Cc1ccccc1C(=O)Nc1ccc(C(=O)N2CCC[C@@H](O)c3cc(Cl)ccc32)c(C)c1`, the Potency was 20.6 µM (active). Take `O=C1NC(=O)/C(=C\c2ccc(-c3ccc(F)cc3O)o2)S1`: the Potency is 11.6 µM (active). For the compound `CC(=O)OC[C@]12[C@H](OC(C)=O)C(=O)[C@@H]3[C@@H](OC(C)=O)[C@@]14O[C@@]3(C)COC(=O)c1cccnc1[C@@H](C)[C@H](C)C(=O)O[C@@H]([C@H](OC(C)=O)[C@@H]2OC(C)=O)[C@]4(C)O`, the “viability, % of control” value is 93.7% [at 17.3 µM]. Turning to `CCC(C)(OC(C)=O)C(=O)O[C@H]1[C@H](OC(C)=O)[C@]2(CO)[C@H](O)[C@H](O)[C@]3(C)C(=CCC4[C@@]5(C)CC[C@H](O[C@@H]6O[C@H](C(=O)O)[C@@H](O)[C@H](O[C@@H]7OC[C@H](O)[C@H](O[C@@H]8OC[C@H](O)[C@H](O)[C@H]8O)[C@H]7O)[C@H]6O[C@@H]6O[C@H](CO)[C@@H](O)[C@H](O)[C@H]6O)C(C)(C)C5CC[C@]43C)[C@@H]2CC1(C)C` (some centres undefined), the Potency is 2.45 µM (active). Take `CC(C)n1nc(-c2ccc(NC(=O)Nc3cccc(C(F)(F)F)c3)cc2)c2c(N)ncnc21`: the “viability, % of control” value was 3.6%. In the case of `CC(C)(C)c1ccc(CN2CCN(C(c3ccccc3)c3ccc(Cl)cc3)CC2)cc1` (centres undefined), the Potency is 23.1 µM (active).

Regarding `C[C@H](O)[C@H](O)[C@H]1CNc2nc(N)[nH]c(=O)c2N1`, the “viability, % of control” value was 93.9%. Turning to `Cc1ccc(F)cc1S(=O)(=O)N[C@@H]1CCN(Cc2ccc(OC(C)C)cc2)C1`, the Potency was 18.4 µM (active). For `C[C@@H]1CCCN1CCc1cc2cc(-c3ccc(C#N)cc3)ccc2o1`, the Potency is 20.6 µM (active). For the compound `Cc1ccc2c(Nc3ccc(Cl)cc3)nccc2c1Nc1ncccc1-c1ncnc2nc[nH]c12`, the Potency was 2.31 µM (active). For `Cc1cc2c(F)c(Oc3ncnn4cc(OCC(C)O)c(C)c34)ccc2[nH]1` (centres undefined), the Potency was 8.2 µM (active).

For the compound `CC(=O)O[C@@]1(C)[C@@H]2CC(=C(C)C)C(=O)C[C@@]2(C)CC[C@H]1OC(=O)C1(C)OC1C` (some centres undefined), the “viability, % of control” value was 89.5%. As to `CN(C)c1nc(NC2CCC(NCCc3ccc(Br)cc3OC(F)(F)F)CC2)nc2ccccc12` (centres undefined), the Potency was 0.651 µM (active). For the compound `CC(=O)N[C@@H](C(=O)O[C@H]1CCC(C)(C)[C@@H]2CCC3=C(COC3=O)[C@@]12C)C(C)C`, the “viability, % of control” value is 74.2%. Take `COc1cc(NC(=O)c2cccc(-n3cc(NC(=O)Nc4cccc(C)c4)cn3)c2)cc(OC)c1OC`: the Potency is 9.2 µM (active). Take `C=CCc1ccc(OC(C)Cc2ccc(OC)c(OC)c2)c(OC)c1` (centres undefined): the Potency was 12.8 µM (active). As for `C=CC(C)(C)C1(CC2NC(=O)C3CCCN3C2=O)C(=O)Nc2cc3c(cc21)C=CC(C)(C)O3` (centres undefined), the Potency is 1.12 µM (active). In the case of `COc1cc(/C=C/C(=O)OC2[C@H](O)CC(O)(C(=O)O)C[C@H]2O)ccc1O` (some centres undefined), the “viability, % of control” value was 97.3%. Same read-out and setting: the figure for `COc1ccc(CCC(=O)O)c(O[C@@H]2O[C@H](CO)[C@@H](O)[C@H](O)[C@H]2O)c1` is 90.4%.
